Among all 5,500 compounds or so, about 2,000 (36%) were called active. Not shown: some 18% with an inconclusive outcome. No stated cut-off is given here; in the data, active means normalized growth mostly below about 0.91 (no sharp cut-off); inconclusive means no clear call, values can overlap the other calls; inactive means mostly above about 0.92. The list shows a part of the results.
Test: chemical genetic growth profiling, strain panel (AID 1159580);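 further: tested at 20 µM; growth read once vehicle control cultures reached saturation at 30 °C; 1 = growth at the plate median or of vehicle wells; lower values mean less growth of the strain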
Conditions: growth OD

Measured: normalized growth

COc1cccc2c1CCC1=CC(=O)CC[C@@]12C
inactive: S. cerevisiae deletion strains, locus YJR075W, strain HOC1, hits give low values 0.973 | S. cerevisiae deletion strains, locus YKL009W, strain mrt4, hits give low values 0.98 | S. cerevisiae deletion strains, locus YKL068W, hits give low values 1 | S. cerevisiae deletion strains, locus YKL085W, strain MDH1 (second series), hits give low values 0.982 | S. cerevisiae deletion strains, locus YKL085W, strain MDH1, hits give low values 0.982 | S. cerevisiae deletion strains, locus YKL160W, strain elf1, hits give low values 1 | S. cerevisiae deletion strains, locus YKL190W, strain CNB1, hits give low values 1.01 | S. cerevisiae deletion strains, locus YKR001C, strain vps1, hits give low values 0.986 | S. cerevisiae deletion strains, locus YKR026C, strain gcn3, hits give low values 0.994 | S. cerevisiae deletion strains, locus YKR091W, strain srl3, hits give low values 0.998 | S. cerevisiae deletion strains, locus YLL001W, strain dnm1, hits give low values 1 | S. cerevisiae deletion strains, locus YLL026W, hits give low values 0.992 | S. cerevisiae deletion strains, locus YLL041C, strain sdh2, hits give low values 0.995 | S. cerevisiae deletion strains, locus YLR027C, strain aat2, hits give low values 1.01 | S. cerevisiae deletion strains, locus YLR039C, strain RIC1, hits give low values 1.1 | S. cerevisiae deletion strains, locus YLR058C, strain SHM2, hits give low values 0.993 | S. cerevisiae deletion strains, locus YLR102C, strain apc9, hits give low values 0.993 | S. cerevisiae deletion strains, locus YLR221C, strain rsa3, hits give low values 0.988 | S. cerevisiae deletion strains, locus YLR258W, strain gsy2, hits give low values 0.999 | S. cerevisiae deletion strains, locus YLR262C, strain YPT6 (second series), hits give low values 1.05 | S. cerevisiae deletion strains, locus YLR262C, strain YPT6, hits give low values 1.1 | S. cerevisiae deletion strains, locus YLR268W, strain sec22, hits give low values 0.973 | S. cerevisiae deletion strains, locus YLR320W, strain mms22, hits give low values 1 | S. cerevisiae deletion strains, locus YLR330W, strain CHS5, hits give low values 0.998 | S. cerevisiae deletion strains, locus YLR342W, strain FKS1 (second series), hits give low values 0.941 | S. cerevisiae deletion strains, locus YLR342W, strain FKS1, hits give low values 0.997 | S. cerevisiae deletion strains, locus YLR357W, strain rsc2, hits give low values 1.02 | S. cerevisiae deletion strains, locus YLR370C, strain arc18, hits give low values 0.99 | S. cerevisiae deletion strains, locus YLR371W, strain rom2, hits give low values 0.988 | S. cerevisiae deletion strains, locus YLR384C, strain iki3, hits give low values 1.02 | S. cerevisiae deletion strains, locus YLR418C, strain cdc73, hits give low values 0.9 | S. cerevisiae deletion strains, locus YML016C, strain PPZ1, hits give low values 0.989 | S. cerevisiae deletion strains, locus YML032C, strain rad52, hits give low values 0.988 | S. cerevisiae deletion strains, locus YML120C, strain ndi1, hits give low values 0.988 | S. cerevisiae deletion strains, locus YML124C, strain tub3, hits give low values 0.988 | S. cerevisiae deletion strains, locus YMR058W, strain fet3, hits give low values 1 | S. cerevisiae deletion strains, locus YMR078C, strain ctf18, hits give low values 0.985 | S. cerevisiae deletion strains, locus YMR125W, strain sto1, hits give low values 1 | S. cerevisiae deletion strains, locus YMR129W, hits give low values 0.991 | S. cerevisiae deletion strains, locus YMR205C, strain PFK2, hits give low values 1 | S. cerevisiae deletion strains, locus YMR223W, strain ubp8, hits give low values 0.964 | S. cerevisiae deletion strains, locus YMR231W, strain pep5, hits give low values 1 | S. cerevisiae deletion strains, locus YMR263W, strain SAP30, hits give low values 0.978 | S. cerevisiae deletion strains, locus YMR307W, strain GAS1, hits give low values 0.957 | S. cerevisiae deletion strains, locus YNL067W, strain RPL9B, hits give low values 0.984 | S. cerevisiae deletion strains, locus YNL071W, strain lat1, hits give low values 1 | S. cerevisiae deletion strains, locus YNL128W, strain TEP1, hits give low values 1.01 | S. cerevisiae deletion strains, locus YNL153C, strain GIM3, hits give low values 0.989 | S. cerevisiae deletion strains, locus YNL209W, strain ssb2, hits give low values 1.02 | S. cerevisiae deletion strains, locus YNL233W, strain BNI4, hits give low values 0.988 | S. cerevisiae deletion strains, locus YNL248C, strain rpa49, hits give low values 1.01 | S. cerevisiae deletion strains, locus YNL250W, strain rad50, hits give low values 0.997 | S. cerevisiae deletion strains, locus YNL271C, strain bni1, hits give low values 0.985 | S. cerevisiae deletion strains, locus YNL298W, strain CLA4, hits give low values 0.969 | S. cerevisiae deletion strains, locus YNL307C, strain MCK1, hits give low values 0.933 | S. cerevisiae deletion strains, locus YNL322C, strain KRE1 (second series), hits give low values 1.01 | S. cerevisiae deletion strains, locus YNL322C, strain KRE1, hits give low values 1 | S. cerevisiae deletion strains, locus YNR049C, strain mso1, hits give low values 1.02 | S. cerevisiae deletion strains, locus YNR052C, strain pop2, hits give low values 0.996 | S. cerevisiae deletion strains, locus YOL006C, strain TOP1, hits give low values 0.863 | S. cerevisiae deletion strains, locus YOL012C, strain htz1 1.1 | S. cerevisiae deletion strains, locus YOL147C, strain pex11, hits give low values 0.982 | S. cerevisiae deletion strains, locus YOR001W, strain rrp6, hits give low values 1.02 | S. cerevisiae deletion strains, locus YOR061W, strain CKA2, hits give low values 0.996 | S. cerevisiae deletion strains, locus YOR069W, strain VPS5, hits give low values 1 | S. cerevisiae deletion strains, locus YOR070C, strain gyp1, hits give low values 1 | S. cerevisiae deletion strains, locus YOR080W, strain dia2, hits give low values 1 | S. cerevisiae deletion strains, locus YOR083W, strain WHI5, hits give low values 1.01 | S. cerevisiae deletion strains, locus YOR106W, strain vam3, hits give low values 1.01 | S. cerevisiae deletion strains, locus YOR136W, strain idh2, hits give low values 0.992 | S. cerevisiae deletion strains, locus YOR144C, strain elg1, hits give low values 0.991 | S. cerevisiae deletion strains, locus YOR184W, strain ser1, hits give low values 0.913 | S. cerevisiae deletion strains, locus YOR265W, strain rbl2, hits give low values 1 | S. cerevisiae deletion strains, locus YOR270C, strain vph1, hits give low values 0.915 | S. cerevisiae deletion strains, locus YOR290C, strain snf2, hits give low values 1.02 | S. cerevisiae deletion strains, locus YOR316C, strain cot1, hits give low values 0.99 | S. cerevisiae deletion strains, locus YPL051W, strain arl3, hits give low values 1 | S. cerevisiae deletion strains, locus YPL055C, strain LGE1, hits give low values 0.946 | S. cerevisiae deletion strains, locus YPL078C, strain atp4, hits give low values 1 | S. cerevisiae deletion strains, locus YPL106C, strain sse1, hits give low values 1.02 | S. cerevisiae deletion strains, locus YPL240C, strain hsp82, hits give low values 0.995 | S. cerevisiae deletion strains, locus YPL241C, strain CIN2, hits give low values 1 | S. cerevisiae deletion strains, locus YPR119W, strain clb2, hits give low values 0.989 | S. cerevisiae deletion strains, locus YPR141C, strain kar3, hits give low values 0.997 | S. cerevisiae deletion strains, locus YPR163C, strain tif3, hits give low values 0.979 | S. cerevisiae deletion strains, locus YPR167C, strain met16, hits give low values 0.983 | S. cerevisiae deletion strains, strain wtn01, hits give low values 0.96 | S. cerevisiae strains, strain wild type, hits give low values 1.01

— PubChem BioAssay AID1159580 (chemical genetic matrix, 2015)
